Data on 30 molecules can be found in PubChem BioAssay (NCATS).

Test [1] deals with Glutathione peroxidase 1 (Homo sapiens) (UniProt P07203). Nature of the test: Primary qHTS Assay for Inhibitors of Recombinant Selenoprotein Glutathione Peroxidase 1 (GPX1) (AID 1845191). Note: nearly all actives have a fitted effect of over 65% in size. Note: potency is the fitted concentration of half-maximal effect. Put shortly: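 Recombinant GPX1 (10 nM final) was preincubated with compound for 30 min at room temperature, then reacted with 1 mM GSH, 0.5 mM CHP, 0.5 mM NADPH and 100 nM glutathione reductase; NADPH fluorescence (340/450 nm) was read at 0 and 15 min.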
Sequence of Glutathione peroxidase 1 (Homo sapiens) (P07203 whole entry, looked up): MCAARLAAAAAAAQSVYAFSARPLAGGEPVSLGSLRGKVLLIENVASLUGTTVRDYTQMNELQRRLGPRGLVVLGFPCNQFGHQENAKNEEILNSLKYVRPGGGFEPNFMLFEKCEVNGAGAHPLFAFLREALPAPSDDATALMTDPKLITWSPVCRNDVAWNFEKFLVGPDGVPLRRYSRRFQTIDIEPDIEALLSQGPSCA
(In qHTS, concentration-response curves come from the screen itself.)

Test [2] has as its target Phospholipid hydroperoxide glutathione peroxidase GPX4 (Homo sapiens) (UniProt P36969). Nature of the test: Primary qHTS Assay for Inhibitors of Recombinant Selenoprotein Glutathione Peroxidase 4 (GPX4) (AID 1845192). Note: nearly all actives have a fitted effect of over 65% in size. Note: potency is the fitted concentration of half-maximal effect. Put shortly: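 GR-coupled readout: 100 nM GR, 1 mM GSH, 0.5 mM NADPH; NADPH fluorescence (ex 340/em 450 nm) read at t=0 and after 15 min RT. GPX4 200 nM, preincubated 30 min with compound; substrate 0.5 mM CHP.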

The target in test [3] is Rap guanine nucleotide exchange factor 4 (Homo sapiens) (UniProt Q8WZA2). The experiment in a line: Confirmatory qHTS for agonist of cAMP-regulated guanine nucleotide exchange factor 4 (EPAC2) (AID 1645884).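 Note: nucleotide exchange releases bodipy-GDP from Rap1 and this lowers its fluorescence; % is set by controls: 0 for no effect and ±100 for the full control effect; nearly all actives have a fitted effect of over 65% in size.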
Sequence of Rap guanine nucleotide exchange factor 4 (Homo sapiens) (Q8WZA2 whole entry, looked up): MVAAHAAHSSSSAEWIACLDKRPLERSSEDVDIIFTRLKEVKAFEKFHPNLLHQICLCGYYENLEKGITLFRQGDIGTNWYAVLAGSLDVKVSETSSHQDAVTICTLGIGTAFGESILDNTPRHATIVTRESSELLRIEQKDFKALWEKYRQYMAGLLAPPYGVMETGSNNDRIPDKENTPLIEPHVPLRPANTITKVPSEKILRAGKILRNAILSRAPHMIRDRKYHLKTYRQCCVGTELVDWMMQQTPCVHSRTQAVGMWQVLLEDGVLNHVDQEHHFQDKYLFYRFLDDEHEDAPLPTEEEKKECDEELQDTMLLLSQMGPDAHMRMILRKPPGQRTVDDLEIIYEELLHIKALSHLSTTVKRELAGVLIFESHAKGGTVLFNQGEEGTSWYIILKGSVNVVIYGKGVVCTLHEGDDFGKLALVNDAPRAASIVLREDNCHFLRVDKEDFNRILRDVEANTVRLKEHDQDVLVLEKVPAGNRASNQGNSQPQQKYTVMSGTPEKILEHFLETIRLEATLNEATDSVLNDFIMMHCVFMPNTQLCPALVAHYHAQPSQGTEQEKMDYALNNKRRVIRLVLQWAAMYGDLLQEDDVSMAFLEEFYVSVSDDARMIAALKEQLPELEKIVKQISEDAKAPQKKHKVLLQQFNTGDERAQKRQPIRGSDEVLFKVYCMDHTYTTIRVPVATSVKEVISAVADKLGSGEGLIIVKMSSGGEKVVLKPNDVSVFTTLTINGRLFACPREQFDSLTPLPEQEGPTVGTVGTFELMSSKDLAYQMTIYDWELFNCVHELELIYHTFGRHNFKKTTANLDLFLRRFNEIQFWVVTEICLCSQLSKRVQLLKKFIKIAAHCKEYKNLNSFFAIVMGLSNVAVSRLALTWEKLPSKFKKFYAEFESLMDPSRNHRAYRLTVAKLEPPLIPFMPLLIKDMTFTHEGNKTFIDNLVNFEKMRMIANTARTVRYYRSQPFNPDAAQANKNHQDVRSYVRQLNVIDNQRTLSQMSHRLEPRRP
Test [4] has the same target. Nature of the test: Confirmatory qHTS for antagonist of cAMP-regulated guanine nucleotide exchange factor 4 (EPAC2) (AID 1645885). Note: nearly all actives have a fitted effect of over 25% in size. Note: potency is the fitted concentration of half-maximal effect.
Test [5] in a line: NCATS anti-infectives library activity on HEK293 viability as a counter-qHTS vs the C. elegans viability qHTS (AID 1745854).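 Note: HEK293 cells exposed to compounds for 24 hr before the viability read; % is set by controls: 0 for no effect and ±100 for the full control effect.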 Put shortly:
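Cytotoxicity in human HEK293 cells is measured by ATP-dependent CellTiter-Glo luminescence following a 24 hr incubation with titrated library compounds at 37C. Top final concentration is 41.7 uM.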

The nature of test [6]: Viability counterscreen for antagonist of constitutive androstane receptor (CAR) against the NCATS DSHEA and TCM libraries (AID 1794837).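 Note: compound exposure lasted 24 h before viability reading; 0% is about no effect.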 A digest of the protocol:
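Counterscreen performed in a 1536-well qHTS format using HepG2-CYP2B6-hCAR cells; samples titrated in the presence of 48 uM CITCO, with viability measured fluorometrically (405/540 nm) after 24 h.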
(The purpose of a counterscreen is to sort out artefacts and off-target activity.)

Test [7] is described as follows: Viability counterscreen for agonist of constitutive androstane receptor (CAR) against the NCATS DSHEA and TCM libraries (AID 1794838).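 Note: cells exposed to compound for 24 h; 0% is about no effect.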 A digest of the protocol: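 Multiplexed counterscreen: after 24 h compound exposure with 0.75 uM PK11195, HepG2-CYP2B6-hCAR viability was quantified fluorimetrically (CellTiter-Fluor, 405/540 nm) prior to the ONE-Glo luciferase read.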

The target of test [8] is Nuclear receptor subfamily 1 group I member 3 (Homo sapiens) (UniProt Q14994). Nature of the test: Primary qHTS for agonist of constitutive androstane receptor (CAR) against the NCATS DSHEA and TCM libraries (AID 1794839).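 Note: HepG2 cells expressing human CAR with a CYP2B6 reporter plus PK11195 antagonist; luciferase reporter luminescence read with ONE-Glo; 0% is about no effect.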 A digest of the protocol: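 Concentration–response screen in HepG2-CYP2B6-hCAR cells under 0.75 µM PK11195; 24 h exposure; luminescent reporter signal with multiplexed fluorescent viability.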
Sequence of Nuclear receptor subfamily 1 group I member 3 (Homo sapiens) (Q14994 whole entry, looked up): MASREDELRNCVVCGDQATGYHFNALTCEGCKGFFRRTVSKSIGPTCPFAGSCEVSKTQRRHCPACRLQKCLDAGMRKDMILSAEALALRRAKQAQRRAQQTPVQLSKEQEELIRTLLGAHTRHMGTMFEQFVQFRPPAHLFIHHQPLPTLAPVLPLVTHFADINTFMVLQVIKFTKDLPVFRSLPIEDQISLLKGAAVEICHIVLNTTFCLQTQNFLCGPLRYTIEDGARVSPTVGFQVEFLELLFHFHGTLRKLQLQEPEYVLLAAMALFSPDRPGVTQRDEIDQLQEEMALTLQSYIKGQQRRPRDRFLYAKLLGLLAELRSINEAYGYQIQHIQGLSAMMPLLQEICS

The nature of test [9]: HepG2 viability counterscreen (readout 2: ATP content) against the NCATS DSHEA and TCM libraries (AID 1794840).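 Note: HepG2 cells exposed to substances for about 24 h; 0% is about no effect.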 Put shortly:
(§1)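 After HepG2 cells attach for ~4 h, substances are added and incubated ~24 h at 37C, 5% CO2. GF-AFC fluorescence then CellTiter-Glo luminescence give protease and ATP readouts.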

The nature of test [10]: HepG2 viability counterscreen (readout 1: protease activity) against the NCATS DSHEA and TCM libraries (AID 1794841).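 Note: cells exposed to compounds for about 24 h before the protease read; 0% is about no effect.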 Put shortly: as §1
Test [11] addresses Cytochrome P450 3A4 (Homo sapiens) (UniProt P08684). Nature of the test: qHTS for inhibitors of CYP3A4 against the NCATS DSHEA and TCM libraries (AID 1919971).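 Note: % is set by controls: 0 for no effect and ±100 for the full control effect; inhibition lowers luminescence from luciferin made by CYP3A4.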 Put shortly: (§2)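 Light output from converted D-luciferin reports remaining CYP activity. Compounds preincubate with enzyme and substrate for 15 min; NADPH regeneration (1x final) runs the reaction for 30-45 min.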
The target of test [12] is Cytochrome P450 2D6 (Homo sapiens) (UniProt P10635). Nature of the test: qHTS for inhibitors of CYP2D6 against the NCATS DSHEA and TCM libraries (AID 1919972). Note: % is set by controls: 0 for no effect and ±100 for the full control effect. Put shortly: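 Steps: enzyme plus luciferin substrate dispensed; test substances pinned; 15 min RT; 1x NADPH regenerating solution added, 30–45 min RT protected from light; detection reagent, 30 min RT; luminescence measured. Minus-enzyme wells as background.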
Sequence of Cytochrome P450 2D6 (Homo sapiens) (P10635 whole entry, looked up): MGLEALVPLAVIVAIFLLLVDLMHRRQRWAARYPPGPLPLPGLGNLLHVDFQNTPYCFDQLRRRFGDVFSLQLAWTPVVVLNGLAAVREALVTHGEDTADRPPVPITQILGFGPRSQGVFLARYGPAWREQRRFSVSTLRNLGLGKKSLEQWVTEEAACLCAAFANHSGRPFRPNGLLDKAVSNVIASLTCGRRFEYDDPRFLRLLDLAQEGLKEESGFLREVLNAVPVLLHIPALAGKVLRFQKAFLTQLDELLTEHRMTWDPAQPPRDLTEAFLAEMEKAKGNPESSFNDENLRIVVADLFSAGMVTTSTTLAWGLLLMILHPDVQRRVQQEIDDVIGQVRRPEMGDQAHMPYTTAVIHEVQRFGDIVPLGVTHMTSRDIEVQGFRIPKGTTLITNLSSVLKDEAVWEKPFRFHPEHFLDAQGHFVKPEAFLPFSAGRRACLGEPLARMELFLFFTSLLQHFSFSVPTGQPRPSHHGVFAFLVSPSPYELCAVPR

In test [13] the target is Cytochrome P450 2C9 (Homo sapiens) (UniProt P11712). The experiment in a line: qHTS for inhibitors of CYP2C9 against the NCATS DSHEA and TCM libraries (AID 1919973).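 Note: luminogenic pro-luciferin CYP2C9 substrate turned into luciferin with NADPH regeneration; % is set by controls: 0 for no effect and ±100 for the full control effect.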 Put shortly:
as §2

The target of test [14] is Cytochrome P450 2C19 (Homo sapiens) (UniProt P33261). Nature of the test: qHTS for inhibitors of CYP2C19 against the NCATS DSHEA and TCM libraries (AID 1919974).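 Note: luminescence from luciferin released by CYP2C19 oxidation of a pro-luciferin substrate.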 Note: potency is the fitted concentration of half-maximal effect. A digest of the protocol: as §2
Sequence of Cytochrome P450 2C19 (Homo sapiens) (P33261 whole entry, looked up): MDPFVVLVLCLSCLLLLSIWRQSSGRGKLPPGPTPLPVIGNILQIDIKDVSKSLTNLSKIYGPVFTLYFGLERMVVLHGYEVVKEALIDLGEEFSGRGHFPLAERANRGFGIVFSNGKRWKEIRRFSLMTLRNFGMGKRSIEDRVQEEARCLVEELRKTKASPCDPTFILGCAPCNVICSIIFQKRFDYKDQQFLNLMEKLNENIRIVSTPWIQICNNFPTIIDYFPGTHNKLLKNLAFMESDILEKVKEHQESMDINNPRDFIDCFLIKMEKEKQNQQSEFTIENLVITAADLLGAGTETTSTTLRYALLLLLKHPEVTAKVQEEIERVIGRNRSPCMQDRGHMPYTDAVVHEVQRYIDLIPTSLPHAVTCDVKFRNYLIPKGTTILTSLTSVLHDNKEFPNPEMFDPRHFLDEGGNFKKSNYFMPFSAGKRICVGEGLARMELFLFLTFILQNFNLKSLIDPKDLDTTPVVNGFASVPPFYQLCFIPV
Test [15] can be described thus: KB-3-1 P-gp reporter qHTS against the NCATS DSHEA and TCM libraries (AID 1919975). Note: 0% is about no effect. A digest of the protocol:
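Cell viability qHTS: 500 KB-3-1 cells/well, substances in titration, ~72 h, 37C; luminescent CellTiter-Glo read.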

Test [16] deals with Cytochrome P450 1A2 (Homo sapiens) (UniProt P05177). The experiment in a line: qHTS for inhibitors of CYPIA2 against the NCATS DSHEA and TCM libraries (AID 1919976).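 Note: light from luciferin formed by CYP1A2 from a pro-luciferin substrate; % is set by controls: 0 for no effect and ±100 for the full control effect.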 A digest of the protocol: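 In this quantitative HTS, inhibition of recombinant human CYP1A2 was measured as loss of luciferin-derived luminescence. Turnover ran 30-45 min at RT after NADPH regeneration solution was added.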
Sequence of Cytochrome P450 1A2 (Homo sapiens) (P05177 whole entry, looked up): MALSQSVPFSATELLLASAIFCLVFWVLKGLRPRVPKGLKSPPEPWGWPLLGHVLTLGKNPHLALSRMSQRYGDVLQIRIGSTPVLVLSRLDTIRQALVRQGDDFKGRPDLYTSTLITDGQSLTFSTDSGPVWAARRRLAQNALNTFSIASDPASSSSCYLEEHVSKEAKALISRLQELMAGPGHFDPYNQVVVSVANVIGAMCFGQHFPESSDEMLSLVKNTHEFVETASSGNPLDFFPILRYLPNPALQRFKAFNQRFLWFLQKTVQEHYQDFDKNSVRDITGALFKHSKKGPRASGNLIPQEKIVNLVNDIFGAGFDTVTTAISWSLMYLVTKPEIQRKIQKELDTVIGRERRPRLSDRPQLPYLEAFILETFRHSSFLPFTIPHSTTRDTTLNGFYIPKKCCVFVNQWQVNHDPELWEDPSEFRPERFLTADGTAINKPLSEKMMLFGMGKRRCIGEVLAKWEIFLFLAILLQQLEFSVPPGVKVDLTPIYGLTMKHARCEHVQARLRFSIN

Test [17] in a line: qHTS Counterscreen for compound interference against the NCATS DSHEA and TCM libraries (AID 1919978).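 Note: compounds preincubated with 1 µM D-luciferin or buffer before detection reagent; % of control where 0% means no effect.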 The settings on record: firefly luciferase detection reagent interference, luminescence. A digest of the protocol: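 Interference check: test samples were incubated with D-luciferin (final 1 uM) or buffer only for 15 min, room temperature, in a qHTS titration up to 39.8 uM, then developed with detection reagent and read by luminescence.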

Test [18] in a line: Dual reporter qHTS for agonist of Pregnane X Receptor (hPXR) against the NCATS DSHEA and TCM libraries: Fluorescence readout (AID 1920058). Note: 0% is about no effect. Put shortly:
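Measures viability of the PXR reporter HepG2 line by protease-substrate fluorescence (405/540 nm), taken 1 h after CellTiter-Fluor addition. Substances are tested as concentration series over a ~24 h exposure, with rifampicin as agonist control.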

Test [19] is described as follows: NCATS anti-infectives library activity on the primary C. elegans qHTS viability assay (AID 1745855; calls by dose curve). The settings on record: C. elegans worm area imaging, day 7; at 41.8 µM (top of the series). A digest of the protocol:
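Viability is taken from GFP fluorescence of PE254-GFP-FLuc C. elegans imaged by laser cytometry over 7 days. Ten L1 worms per well grow at 21 °C on TOP10 E. coli capsules with titrated compound; levamisole marks toxicity.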

The target in test [20] is Rap guanine nucleotide exchange factor 3 (Homo sapiens) (UniProt O95398). The experiment in a line: Counterscreen qHTS for antagonist of cAMP-regulated guanine nucleotide exchange factor 3 (EPAC1) (AID 1645888).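 Note: fluorescence loss as bound BODIPY-GDP is released from Rap1B; % of control where 0% means no effect.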 Put shortly:
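Measured: fluorescence of BODIPY-GDP bound to Rap1B, which falls as exchange proceeds. Conditions include 50 uM competing GDP, 5 and 30 min reads, and a later cAMP challenge for antagonist detection.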

Where “and” joins values, the source holds several entries; their conditions need not be identical. Equal values may be shown once. Results filed as inconclusive are left out. The source holds several records for some structures; these can differ, active in one and inactive in another. Calls of active or inactive are those of the source. Unless noted, calls come from the whole dose curve; as a rule, active = well fitted curve in the direction sought with a large enough effect; inconclusive = small, poorly fitted or top-dose-only effect, or another doubt; inactive = no such curve, though single readings can be large; an effect the other way counts as inactive or inconclusive.

Sequence of Phospholipid hydroperoxide glutathione peroxidase GPX4 (Homo sapiens) (P36969 whole entry, looked up): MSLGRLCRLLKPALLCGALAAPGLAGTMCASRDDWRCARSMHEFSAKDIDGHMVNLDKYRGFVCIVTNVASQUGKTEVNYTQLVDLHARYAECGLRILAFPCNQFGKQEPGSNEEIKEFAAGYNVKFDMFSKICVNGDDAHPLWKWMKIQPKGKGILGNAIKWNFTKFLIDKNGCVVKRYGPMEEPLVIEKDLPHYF
Sequence of Cytochrome P450 2C9 (Homo sapiens) (P11712 whole entry, looked up): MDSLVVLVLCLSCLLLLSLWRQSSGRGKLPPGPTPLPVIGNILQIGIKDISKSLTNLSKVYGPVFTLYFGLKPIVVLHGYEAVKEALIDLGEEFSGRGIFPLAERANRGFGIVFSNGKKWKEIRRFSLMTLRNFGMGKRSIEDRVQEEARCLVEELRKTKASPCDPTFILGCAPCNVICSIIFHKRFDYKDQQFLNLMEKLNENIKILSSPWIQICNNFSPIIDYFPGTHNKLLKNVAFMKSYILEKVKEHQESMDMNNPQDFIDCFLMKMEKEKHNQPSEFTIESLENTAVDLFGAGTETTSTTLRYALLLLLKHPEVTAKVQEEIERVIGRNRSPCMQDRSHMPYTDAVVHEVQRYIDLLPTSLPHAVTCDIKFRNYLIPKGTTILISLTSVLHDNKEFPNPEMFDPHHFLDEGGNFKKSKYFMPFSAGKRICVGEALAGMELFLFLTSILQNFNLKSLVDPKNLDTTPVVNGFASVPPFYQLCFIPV
Sequence of Cytochrome P450 3A4 (Homo sapiens) (P08684 whole entry, looked up): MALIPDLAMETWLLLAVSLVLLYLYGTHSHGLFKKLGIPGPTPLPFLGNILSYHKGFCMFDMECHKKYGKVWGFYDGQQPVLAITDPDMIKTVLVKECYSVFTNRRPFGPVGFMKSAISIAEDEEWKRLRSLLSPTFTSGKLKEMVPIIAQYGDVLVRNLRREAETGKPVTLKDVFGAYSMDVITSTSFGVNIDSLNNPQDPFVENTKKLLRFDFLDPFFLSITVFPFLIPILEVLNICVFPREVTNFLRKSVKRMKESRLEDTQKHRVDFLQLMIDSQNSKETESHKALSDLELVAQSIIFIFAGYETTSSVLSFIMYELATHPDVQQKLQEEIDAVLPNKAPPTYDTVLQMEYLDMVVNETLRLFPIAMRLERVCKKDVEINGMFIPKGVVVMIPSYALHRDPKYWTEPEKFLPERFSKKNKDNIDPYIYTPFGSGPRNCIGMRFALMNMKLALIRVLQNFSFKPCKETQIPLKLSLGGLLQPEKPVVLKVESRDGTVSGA

For the molecule `NC(N)=NS(=O)(=O)c1ccc(N)cc1`, the Potency result in [1] and in [2] was “inactive” each time.

Turning to `CCN(CC)C(=O)c1cccc(C)c1`, the Potency result in test [1] and in [2] was “inactive” in each case.

As for `Cn1cc(C(=O)[C@@H]2CCc3nc[nH]c3C2)c2ccccc21`, the Potency result in [1] and in [2] was “inactive” in each case.

With `O=C(O)C(S)C(S)C(=O)O` (centres undefined), in [1], the Potency was 7.18 µM (active).

On to `CC1(C)[C@@H](OC(=O)CCC(=O)O)CC[C@]2(C)[C@H]3C(=O)C=C4[C@@H]5C[C@@](C)(C(=O)O)CC[C@]5(C)CC[C@@]4(C)[C@]3(C)CC[C@@H]12`, for which, in [3], the call was inactive. For the same molecule, the Potency in test [4] is 4.21 µM (active) and 4.13 µM (active). Further, the Potency entry in [1] and in test [2] was “inactive” each time.

On to `O=C(O)CCCc1ccccc1`, for which, in [5], the molecule was called inactive. The Potency entry in [1] and in [2] was “inactive” throughout.

Regarding `NC(=O)NC1NC(=O)NC1=O` (centres undefined), the call in [3], in [6], in test [7], in test [8], in [9] and in test [10] was inactive. Besides, the call in test [11], in test [12], in test [13], in test [15], in test [16] and in test [18] was inactive. In addition, the Potency result in [4], in test [1], in test [2] and in test [14] was “inactive” each time. In test [17], the max response is -2.81% (inactive).

For `CC(=O)N[C@H]1[C@H]([C@H](O)[C@H](O)CO)OC(C(=O)O)=C[C@@H]1N=C(N)N`, the molecule was classed as inactive in test [5]. Further, the Potency result in [1] and in test [2] was “inactive” each time.

In the case of `O=C(/C=C/c1ccc(O)c(O)c1)O[C@@H]1C[C@@](OC(=O)/C=C/c2ccc(O)c(O)c2)(C(=O)O)C[C@@H](O)[C@@H]1O`, the result in test [9], in test [10], in test [11], in test [12], in test [13] and in test [15] was inactive. In test [18], the outcome was inactive. Also, the Potency result in test [14] is “inactive”. Moreover, the max response in test [17] is 5.25% (inactive).

On to `CC(C)=CCC[C@@](C)(O)[C@H]1CC=C(C)CC1`, for which the result in [6], in [7], in test [8], in test [9], in [10] and in [12] was inactive. Also, the molecule was called inactive in test [15], in test [16] and in test [18]. The Potency in test [14] is 5.01 µM (active). Further, the max response in test [17] is 1.71% (inactive).

For the molecule `O=c1[nH]c(=O)n([C@H]2C[C@H](O)[C@@H](CO)O2)cc1I`, the outcome in test [5] was inactive. In addition, the Potency result in test [1] and in test [2] was “inactive” in each case.

As for `O=C(O)/C=C/c1ccc(Cn2ccnc2)cc1`, the Potency entry in test [1] and in test [2] was “inactive” in each case.

Turning to `O=C1c2cccc(O)c2C(=O)c2c(O)cccc21`, the molecule was classed as inactive in test [5]. Further, in [2], the Potency entry was “inactive”.

In the case of `CCOc1ccc(C(=O)OCCN(CC)CC)cc1`, the Potency result in test [1] and in test [2] was “inactive” throughout.

Turning to `COc1ccccc1OC(=O)Oc1ccccc1OC`, the Potency entry in test [1] and in [2] was “inactive” throughout.

`COc1ccccc1Oc1c(NS(=O)(=O)c2ccc(C(C)(C)C)cc2)nc(-c2ncccn2)nc1OCCO`: the Potency result in [1] and in test [2] was “inactive” throughout.

As to `COC(=O)c1ccc(O)cc1`, the Potency result in test [1] and in [2] was “inactive” each time.

In the case of `C=CCOc1ccccc1OCC(O)CNC(C)C` (centres undefined), the call in [5] was inactive. Besides, the Potency entry in [1] and in test [2] was “inactive” in each case.

For `CN1CCCN=C1COC(=O)C(O)(c1ccccc1)C1CCCCC1` (centres undefined), the Potency entry in [1] and in [2] was “inactive” throughout.

For `Cc1ccc(C(C)C)c(O)c1`, the molecule was called inactive in [6], in test [7], in test [8], in [9], in test [10] and in test [11]. In addition, the molecule was called inactive in [12], in test [13], in test [15] and in [18]. Also, the Potency entry in [1] and in test [2] was “inactive” in each case. In test [17], the max response is 0.241% (inactive).

In the case of `C=CCN1C[C@H](C(=O)N(CCCN(C)C)C(=O)NCC)C[C@@H]2c3cccc4[nH]cc(c34)C[C@H]21`, the Potency entry in test [1] is “inactive”.

In the case of `NCc1ccc(S(N)(=O)=O)cc1`, the outcome in test [5] and in [19] was inactive. Also, the Potency result in test [1] and in test [2] was “inactive” in each case.

Regarding `CCCCCCCC(=O)OCC(O)CO` (centres undefined), the Potency entry in test [1] and in [2] was “inactive” throughout.

As for `COc1ccc2cc(CCC(C)=O)ccc2c1`, the result in test [3], in [20] and in test [5] was inactive. In test [4], the Potency is 8.79 µM (active) and inactive. For the same molecule, the Potency result in test [1] and in [2] was “inactive” each time.

Turning to `CCCCCCCCCCCCCCCCC(C(=O)O)C(O)(CC(=O)O)C(=O)O` (centres undefined), in test [1], the Potency result was “inactive”. Also, the Potency in test [2] is 4.47 µM (active).

On to `CCOC(=O)[C@H](CCc1ccccc1)N[C@@H](C)C(=O)N1Cc2cc(OC)c(OC)cc2C[C@H]1C(=O)O`, for which the outcome in [5] and in [19] was inactive. Moreover, the Potency result in test [1] and in test [2] was “inactive” each time.

In the case of `C/C=C/C(=O)N(CC)c1ccccc1C`, the Potency result in [1] and in [2] was “inactive” each time.

Consider `CCc1cccc(CC)c1NC(=O)CN(CC(=O)O)CC(=O)O`, for which the Potency result in test [1] and in [2] was “inactive” in each case.

On to `CC(CSC(=O)c1ccccc1)C(=O)N1C[C@@H](Sc2ccccc2)C[C@H]1C(=O)O` (some centres undefined), for which, in test [1], the Potency result is “inactive”.

Regarding `Cc1cc(O)cc(C)c1Cl`, the outcome in [5] was inactive. The Potency result in test [1] and in [2] was “inactive” throughout.
